TDP1 cell noCPT – qHTS for Inhibitors of human tyrosyl-DNA phosphodiesterase 1 (TDP1): qHTS in cells in absence of CPT | DT40 Tdp1-/- hTDP1 cells, no CPT, ATP luminescence, 48 h | Potency, µM (titrated, usually from 46.2 µM), without a hit: at the top dose activity change, negative = growth inhibition, most hits filed as inhibitors | actives 15% (n = 420,000) | AID 686978, 2013; also: nearly all actives have a fitted effect of over 55% in size
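Stably hTDP1-transfected Tdp1-null chicken DT40 cells were treated with library compounds minus camptothecin and grown for at least 48 hr at 37 °C, after which cellular ATP was quantified by luminescence.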
GCN5L2 inh – inhibitors of human GCN5L2 histone acetyltransferase | Q92830 | Potency, µM (doses to about 58.9 µM), without a hit: top-dose activity change, negative = inhibition, usual class: inhibitors | actives 0.21% (n = 390,000) | GCN5L2 HAT assay, ThioGlo1 CoA-SH fluorescence | AID 504327
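GCN5L2 (20nM final) in 50mM HEPES, 0.1mM EDTA pH 7.5, 0.01% Tween-20 was preincubated 15 min at room temperature with compound, then given ThioGlo1 (50uM), H3(1-25) peptide (75uM) and acetyl-CoA (70uM); CoA-thiol fluorescence (Ex340/Em540) was read at 0 and 20 min.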
TDP1 block – TDP1 (human) enzyme inhibition | recombinant TDP1, AlphaScreen DNA substrate cleavage | Potency, µM (top dose mostly 130 µM), without a hit: top-dose activity change, negative = inhibition, most hits filed as inhibitors | actives 0.28% (n = 350,000); also: nearly all actives have a fitted effect of over 40% in size
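Tdp1 1 nM final; 15 min RT w/ cpd; substrate 15 nM, 5 min; beads 10 ug/ml, 10 min; AlphaScreen read. Neg ctrl: no enzyme.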
DT40 TDP1 CPT – DT40-hTDP1 cell growth loss with CPT | chicken DT40 Tdp1-/-;hTDP1 cells + 20 nM CPT, ATP luminescence, 48 h | actives 12% (n = 420,000) | Potency, µM (top dose mostly 46.2 µM), for inactives: top-dose activity change, negative = growth inhibition, usual class: inhibitors; also: nearly all actives have a fitted effect of over 55% in size
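Cell growth measured by CellTiter-Glo luminescence after a minimum 48 h, 37 C compound exposure with 20 nM CPT in Tdp1-knockout DT40 cells stably expressing hTDP1, seeded 400/well; qHTS titration format.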
PLK1 PBD block – inhibitors of human PLK1 polo-box domain binding. P53350. Plk1 PBD binding of FITC phosphopeptide, fluorescence polarization. Potency, µM, without a hit: max response, negative = inhibition, hits mostly inhibitors. actives 2.8% (n = 360,000). AID 720504; also: series mostly up to about 57 µM; nearly all actives have a fitted effect of over 65% in size
VDR inhibitor – inhibitors of human vitamin D receptor; P11473; VDR-SRC2-3 peptide fluorescence polarization, 2 h; Potency, µM, inactives show max response, negative = inhibition, hits mostly inhibitors; actives 0.93% (n = 400,000); AID 504847
Target sequence (P11473 whole entry, looked up): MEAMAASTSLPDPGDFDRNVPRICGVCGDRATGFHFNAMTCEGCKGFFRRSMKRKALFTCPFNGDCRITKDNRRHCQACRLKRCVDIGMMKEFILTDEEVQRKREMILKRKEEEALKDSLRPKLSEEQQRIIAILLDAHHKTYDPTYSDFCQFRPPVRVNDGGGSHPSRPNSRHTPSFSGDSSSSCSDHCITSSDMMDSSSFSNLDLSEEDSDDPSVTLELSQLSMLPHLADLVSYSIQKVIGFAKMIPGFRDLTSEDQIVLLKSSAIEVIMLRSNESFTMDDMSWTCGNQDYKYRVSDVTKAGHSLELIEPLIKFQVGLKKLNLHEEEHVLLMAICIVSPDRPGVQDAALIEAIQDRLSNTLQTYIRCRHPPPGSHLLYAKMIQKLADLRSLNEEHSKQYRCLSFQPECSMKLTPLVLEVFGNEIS
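Compounds are added to VDR with labelled SRC2-3 coactivator peptide and held 2 h at room temperature. Inhibition of the VDR–peptide interaction is then read as a change in fluorescence polarization.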
* marks the source's active call; other numbers are inactive results. This is a sample that favours compounds with a hit; in the whole collection about 18% have one here. Calls follow the shape of the dose curve; as a rule, active = well fitted curve in the direction sought with a large enough effect; inconclusive = small, poorly fitted or top-dose-only effect, or another doubt; inactive = no such curve, though single readings can be large; an effect the other way counts as inactive or inconclusive. % is scaled to controls: 0 for no effect and ±100 for the full control effect; potency is read from the fitted curve at half-maximal effect.

CCCCC(=O)Nc1cccc(-c2nnc(-c3ccccc3)o2)c1 was read as TDP1 cell noCPT 23µM*, GCN5L2 inh 2%, TDP1 block -2%, DT40 TDP1 CPT 23µM*, PLK1 PBD block -6% and VDR inhibitor 2%.
Screening COC(=O)Cn1c2ccc(F)cc2c2nc(C)sc21 returned TDP1 cell noCPT 0%, GCN5L2 inh -2%, TDP1 block 4%, DT40 TDP1 CPT 0%, PLK1 PBD block inconclusive and VDR inhibitor 79µM*.
Screening O=C(Nc1ccc(S(=O)(=O)Nc2ncccn2)cc1)c1ccccc1NS(=O)(=O)c1ccc(Cl)cc1 returned TDP1 cell noCPT 18%, GCN5L2 inh -15%, DT40 TDP1 CPT 3%, PLK1 PBD block -20% and VDR inhibitor 4%.
For COc1cccc2cc(C(=O)CS(=O)(=O)c3ccc(C(C)(C)C)cc3)c(=O)oc12 the results were TDP1 cell noCPT inconclusive, GCN5L2 inh -26%, TDP1 block 6%, DT40 TDP1 CPT inconclusive, PLK1 PBD block 7.5µM* and VDR inhibitor -8%.
Screening COC(=O)c1ccc(/C=N/NC(=S)NC(C)C)cc1 returned TDP1 cell noCPT inconclusive, GCN5L2 inh -26%, DT40 TDP1 CPT inconclusive, PLK1 PBD block 13µM* and VDR inhibitor 25µM*.
c1ccc(CCNc2ncnc3sccc23)nc1 was read as TDP1 cell noCPT 7.3µM*, GCN5L2 inh -6%, TDP1 block 5%, DT40 TDP1 CPT 6.5µM*, PLK1 PBD block 6% and VDR inhibitor -2%.
`CCOC(=O)c1ccc(NC(=O)N2CCN(c3cccc(OC)c3)CC2)cc1` gave TDP1 cell noCPT 18µM*, GCN5L2 inh -10%, TDP1 block 0%, DT40 TDP1 CPT inconclusive, PLK1 PBD block 0% and VDR inhibitor 10%.
`CCN(CC)c1ccc(NC(=O)c2ccc3c(c2)c(C)c(C)n3C)cc1` gave TDP1 cell noCPT 18µM*, GCN5L2 inh 1%, TDP1 block 10%, DT40 TDP1 CPT 23µM*, PLK1 PBD block 6% and VDR inhibitor -9%.
Cc1cccc(Oc2ccc(NC(=O)C3=CC=CN4CCS(=O)(=O)N=C34)cc2)c1 was read as TDP1 cell noCPT -1%, GCN5L2 inh -17%, TDP1 block 2%, DT40 TDP1 CPT inconclusive, PLK1 PBD block -8% and VDR inhibitor -1%.
For Cn1cc(CCCC(=O)NCc2cccc(Br)c2)c2ccccc21 the results were TDP1 cell noCPT 18µM*, GCN5L2 inh -2%, TDP1 block 1%, DT40 TDP1 CPT inconclusive and VDR inhibitor 10%.
For COc1ccc(C(=O)N2CCC[C@@]3(CCN(c4cccc(-c5ccccc5)c4)C3)C2)cc1 the results were TDP1 cell noCPT inconclusive, GCN5L2 inh -14%, DT40 TDP1 CPT inconclusive and VDR inhibitor 40µM*.
O=S(=O)(c1ccc(Cl)nc1)N1CCN(c2ncccn2)CC1 was read as TDP1 cell noCPT 5%, GCN5L2 inh -3%, TDP1 block -7%, DT40 TDP1 CPT -10%, PLK1 PBD block -3% and VDR inhibitor 38%.
Cc1ccc(-n2nnnc2Sc2nc([N+](=O)[O-])nn2C)c(C)c1 was read as TDP1 cell noCPT inconclusive, DT40 TDP1 CPT 16µM*, PLK1 PBD block 1% and VDR inhibitor -3%.
O=C(NCc1ccc(F)cc1)c1cccc2c1C(=O)c1ccc(N3CCC(Cc4ccccc4)CC3)cc1S2(=O)=O was read as TDP1 cell noCPT inconclusive, GCN5L2 inh -20%, TDP1 block 0%, DT40 TDP1 CPT inconclusive, PLK1 PBD block inconclusive and VDR inhibitor -15%.
For COc1ccccc1CNC(=O)C1CCC(CNS(=O)(=O)c2ccc3c(c2)CCCC(=O)N3)CC1 (centres undefined) the results were TDP1 cell noCPT -28%, GCN5L2 inh 7%, TDP1 block 8%, DT40 TDP1 CPT -21% and VDR inhibitor 8%.
Screening CC(=O)c1ccc(OCc2cc(C(=O)N3CCCCCCC3)no2)cc1 returned TDP1 cell noCPT 4.1µM*, GCN5L2 inh -2%, TDP1 block 0%, DT40 TDP1 CPT inconclusive, PLK1 PBD block -8% and VDR inhibitor -13%.
Cc1ccccc1NC(=O)CSc1nc2ccc(NC(=O)COc3ccccc3F)cc2s1 was read as TDP1 cell noCPT 10µM*, GCN5L2 inh -17%, TDP1 block -4%, DT40 TDP1 CPT 13µM* and VDR inhibitor 1%.
Screening CCc1ccccc1-n1c(N)c(C(=O)OC)c2nc3ccccc3nc21 returned TDP1 cell noCPT inconclusive, GCN5L2 inh -10%, DT40 TDP1 CPT -19% and VDR inhibitor -13%.
For CCOC(=O)C1CCN(c2c(C(=O)c3ccccc3)cnc3ccc(Cl)cc23)CC1 the results were TDP1 cell noCPT 18µM*, GCN5L2 inh -4%, DT40 TDP1 CPT 23µM*, PLK1 PBD block -9% and VDR inhibitor -7%.
For CCCCCCCCCCCCC/C=C\[C@@H](O)[C@H](CO)NC(C)=O the results were TDP1 cell noCPT inconclusive, GCN5L2 inh -16%, TDP1 block 10%, DT40 TDP1 CPT 15% and VDR inhibitor 10%.
Screening COc1ccc(C(C)(NC(C)=O)c2nc(-c3cccc(C(=O)O)c3)cs2)cc1 (centres undefined) returned TDP1 cell noCPT -5%, DT40 TDP1 CPT -16% and PLK1 PBD block -6%.
Screening Cc1c(C(=O)NCCN(C)C)oc2c1-c1nn(Cc3cccc(Cl)c3)cc1CC2 returned TDP1 cell noCPT inconclusive, GCN5L2 inh -3%, TDP1 block 0%, DT40 TDP1 CPT inconclusive and VDR inhibitor 16%.
CCN(CC)c1ccc(/C=N/NC(=O)CC(C)C)cc1 was read as TDP1 cell noCPT inconclusive, GCN5L2 inh 2%, TDP1 block 5%, DT40 TDP1 CPT 2%, PLK1 PBD block -5% and VDR inhibitor -5%.
`Cc1ccc(Cl)cc1-n1c(=O)c2sc3ccccc3c2n(CC(=O)NC2CCCCC2)c1=O` gave TDP1 cell noCPT inconclusive, GCN5L2 inh 3%, TDP1 block 4%, DT40 TDP1 CPT inconclusive and VDR inhibitor 17%.
